{"source": "PubChem BioAssay AID1159580", "about": "(chemical genetic matrix, 2015)", "assay": "chemical genetic growth profiling, strain panel (AID 1159580);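 also: tested at 20 µM; growth read once vehicle control cultures reached saturation at 30 °C; 1 = growth at the plate median or of vehicle wells; lower values mean less growth of the strain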", "settings": "growth OD", "key": {"[1]": {"settings": "S. cerevisiae deletion strains, locus YAL013W, strain DEP1, active compounds read low"}, "[2]": {"settings": "S. cerevisiae deletion strains, locus YBR229C, strain ROT2, active compounds read low"}, "[3]": {"settings": "S. cerevisiae deletion strains, locus YCL061C, strain MRC1, active compounds read low"}, "[4]": {"settings": "S. cerevisiae deletion strains, locus YDL101C, strain DUN1, active compounds read low"}, "[5]": {"settings": "S. cerevisiae deletion strains, locus YDR150W, strain NUM1, active compounds read low"}, "[6]": {"settings": "S. cerevisiae deletion strains, locus YEL061C, strain CIN8, active compounds read low"}, "[7]": {"settings": "S. cerevisiae deletion strains, locus YGR078C, strain PAC10, active compounds read low"}, "[8]": {"settings": "S. cerevisiae deletion strains, locus YHR030C, strain SLT2, active compounds read low"}, "[9]": {"settings": "S. cerevisiae deletion strains, locus YHR087W, strain rtc3, active compounds read low"}, "[10]": {"settings": "S. cerevisiae deletion strains, locus YJL187C, strain SWE1, active compounds read low"}, "[11]": {"settings": "S. cerevisiae deletion strains, locus YJR043C, strain POL32, active compounds read low"}, "[12]": {"settings": "S. cerevisiae deletion strains, locus YJR075W, strain HOC1, active compounds read low"}, "[13]": {"settings": "S. cerevisiae deletion strains, locus YLR039C, strain RIC1, active compounds read low"}, "[14]": {"settings": "S. cerevisiae deletion strains, locus YLR058C, strain SHM2 (second series), active compounds read low"}, "[15]": {"settings": "S. cerevisiae deletion strains, locus YLR085C, strain ARP6, active compounds read low"}, "[16]": {"settings": "S. cerevisiae deletion strains, locus YLR262C, strain YPT6, active compounds read low"}, "[17]": {"settings": "S. cerevisiae deletion strains, locus YML094W, strain GIM5, active compounds read low"}, "[18]": {"settings": "S. cerevisiae deletion strains, locus YMR219W, strain ESC1, active compounds read low"}, "[19]": {"settings": "S. cerevisiae deletion strains, locus YMR263W, strain SAP30, active compounds read low"}, "[20]": {"settings": "S. cerevisiae deletion strains, locus YNL153C, strain GIM3, active compounds read low"}, "[21]": {"settings": "S. cerevisiae deletion strains, locus YNL298W, strain CLA4 (second series), active compounds read low"}, "[22]": {"settings": "S. cerevisiae deletion strains, locus YNL322C, strain KRE1, active compounds read low"}, "[23]": {"settings": "S. cerevisiae deletion strains, locus YNR030W, strain Alg12, active compounds read low"}, "[24]": {"settings": "S. cerevisiae deletion strains, locus YOL006C, strain TOP1, active compounds read low"}, "[25]": {"settings": "S. cerevisiae deletion strains, locus YPL055C, strain LGE1, active compounds read low"}, "[26]": {"settings": "S. cerevisiae deletion strains, locus YPL241C, strain CIN2, active compounds read low"}, "[27]": {"settings": "S. cerevisiae deletion strains, locus YPR135W, strain CTF4, active compounds read low"}}, "note": "Out of some 5,500 compounds screened, about 2,000 (36%) were called active. Not shown: some 18% with an inconclusive outcome. This is one part of the list. A number with no mark means an inactive call. Rule as the data show it: active = normalized growth mostly below about 0.91 (no sharp cut-off); inconclusive = no clear call, values can overlap the other calls; inactive = mostly above about 0.92."}
{"compound": "CC(=O)CS(=O)(=O)c1ccc(Cl)cc1", "values": [{"measurement": "normalized growth", "setting": "[1]", "result": 1.02}, {"measurement": "normalized growth", "setting": "[2]", "result": 1.01}, {"measurement": "normalized growth", "setting": "[3]", "result": 1.01}, {"measurement": "normalized growth", "setting": "[4]", "result": 1.01}, {"measurement": "normalized growth", "setting": "S. cerevisiae deletion strains, locus YDL134C, strain PPH21, active compounds read low", "result": 1}, {"measurement": "normalized growth", "setting": "[5]", "result": 0.969}, {"measurement": "normalized growth", "setting": "[6]", "result": 1.02}, {"measurement": "normalized growth", "setting": "[7]", "result": 1}, {"measurement": "normalized growth", "setting": "[8]", "result": 1}, {"measurement": "normalized growth", "setting": "[9]", "result": 0.998}, {"measurement": "normalized growth", "setting": "[10]", "result": 0.995}, {"measurement": "normalized growth", "setting": "[11]", "result": 0.988}, {"measurement": "normalized growth", "setting": "[12]", "result": 0.995}, {"measurement": "normalized growth", "setting": "[13]", "result": 1.02}, {"measurement": "normalized growth", "setting": "[14]", "result": 1}, {"measurement": "normalized growth", "setting": "[15]", "result": 1.04}, {"measurement": "normalized growth", "setting": "[16]", "result": 1.03}, {"measurement": "normalized growth", "setting": "[17]", "result": 1.02}, {"measurement": "normalized growth", "setting": "[18]", "result": 1.01}, {"measurement": "normalized growth", "setting": "[19]", "result": 0.969}, {"measurement": "normalized growth", "setting": "[20]", "result": 0.995}, {"measurement": "normalized growth", "setting": "[21]", "result": 0.992}, {"measurement": "normalized growth", "setting": "[22]", "result": 1.01}, {"measurement": "normalized growth", "setting": "[23]", "result": 1}, {"measurement": "normalized growth", "setting": "[24]", "result": 1.01}, {"measurement": "normalized growth", "setting": "[25]", "result": 1}, {"measurement": "normalized growth", "setting": "[26]", "result": 1.02}, {"measurement": "normalized growth", "setting": "[27]", "result": 0.933}, {"measurement": "normalized growth", "setting": "S. cerevisiae strains, strain wild type, active compounds read low", "result": 1}]}
{"compound": "NC(=S)CS(=O)(=O)c1ccc(C(F)(F)F)cc1", "values": [{"measurement": "normalized growth", "setting": "[1]", "result": 0.977}, {"measurement": "normalized growth", "setting": "[2]", "result": 1.01}, {"measurement": "normalized growth", "setting": "[3]", "result": 1.02}, {"measurement": "normalized growth", "setting": "[4]", "result": 1.03}, {"measurement": "normalized growth", "setting": "[5]", "result": 0.998}, {"measurement": "normalized growth", "setting": "[6]", "result": 1.03}, {"measurement": "normalized growth", "setting": "[7]", "result": 1.01}, {"measurement": "normalized growth", "setting": "[8]", "result": 1.03}, {"measurement": "normalized growth", "setting": "[9]", "result": 1.01}, {"measurement": "normalized growth", "setting": "[10]", "result": 1.02}, {"measurement": "normalized growth", "setting": "[11]", "result": 1.01}, {"measurement": "normalized growth", "setting": "[12]", "result": 1.02}, {"measurement": "normalized growth", "setting": "[13]", "result": 1.09}, {"measurement": "normalized growth", "setting": "[14]", "result": 1.02}, {"measurement": "normalized growth", "setting": "[15]", "result": "1.23 [resistant] (active)"}, {"measurement": "normalized growth", "setting": "[16]", "result": 1.07}, {"measurement": "normalized growth", "setting": "[17]", "result": 1.01}, {"measurement": "normalized growth", "setting": "[18]", "result": 1.02}, {"measurement": "normalized growth", "setting": "[19]", "result": 1.04}, {"measurement": "normalized growth", "setting": "S. cerevisiae deletion strains, locus YNL128W, strain TEP1, active compounds read low", "result": 1.03}, {"measurement": "normalized growth", "setting": "[20]", "result": 1.02}, {"measurement": "normalized growth", "setting": "[21]", "result": 1.03}, {"measurement": "normalized growth", "setting": "[22]", "result": 1}, {"measurement": "normalized growth", "setting": "[23]", "result": 0.992}, {"measurement": "normalized growth", "setting": "[24]", "result": 1.23}, {"measurement": "normalized growth", "setting": "[25]", "result": 0.952}, {"measurement": "normalized growth", "setting": "[26]", "result": 1.09}, {"measurement": "normalized growth", "setting": "[27]", "result": 0.969}]}
